Experimental data as given in PubChem BioAssay (NCI).
About 83,000 compounds went through this panel and 20% of them were active in at least one assay; those are over-represented in the sample as a whole.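 Cells were grown in 96-well plates and exposed to the test compound at a single concentration for 48 hours; results are reported as percent growth, with values below 10 considered active.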 Active and inactive are the calls of the source.

Experiments:
Assay in all cases: NCI-60 one-dose screen, 48 h (100 = growth as untreated, 0 = no growth, -100 = all killed)
Details in all cases: 10 µM unless noted
[1] = tested on: NCI-H23 lung
[2] = tested on: NCI-H226 lung
[3] = tested on: NCI-H322M lung
[4] = tested on: HOP-62 NSCLC
[5] = tested on: NCI-H460 lung
[6] = tested on: HOP-92 NSCLC
[7] = tested on: NCI-H522 lung
[8] = tested on: A549/ATCC NSCLC
[9] = tested on: 786-0 renal
[10] = tested on: COLO 205 colon

Measured: growth

C=COCCCCCCCCCCCCCCCCCC
inactive: [1] 101% | [2] 104% | [3] 137% | [4] 108% | [5] 107% | [6] 75.6% | [7] 97.5% | [8] 79.5% | [9] 102% | [10] 104%

Cn1cc(-c2csc(-c3cn(CCCN4CCCCC4)c4ccc(Br)cc34)n2)c2cccnc21
inactive: [1] 43.3% | [2] 75.9% | [3] 49.7% | [6] 31.5% | [7] 11.7%
active: [4] -56.5% | [5] -66.8% | [8] -49% | [9] -75.9% | [10] -79.5%

Oc1cc(/C=C/c2nc(N3CCOCC3)c3cc(Cl)c(Cl)cc3n2)cc(O)c1O
inactive: [1] 101% | [2] 85.8% | [3] 113% | [4] 97.2% | [5] 101% | [6] 102% | [7] 88.6% | [8] 106% | [9] 95.7% | [10] 108%

COc1cccc(NC(=O)c2sc3nc4c(cc3c2N)C(=O)CCC4)c1
inactive: [1] 21.8% | [2] 74.9% | [3] 56.5% | [4] 27.8% | [6] 57.3% | [8] 22.5% | [9] 41.1%
active: [5] 1.73% | [7] -21.1% | [10] 0.646%

C=C1CC[C@@H](C(=O)OC)Cc2nc(C)ccc21
inactive: [1] 97% | [2] 103% | [3] 109% | [4] 106% | [5] 106% | [6] 106% | [7] 86.4% | [8] 98.5% | [9] 101% | [10] 117%

Cc1ccncc1C(=O)O
inactive: [1] 92.7% | [2] 101% | [3] 101% | [5] 99.6% | [6] 88.4% | [7] 128% | [8] 90.1% | [9] 103% | [10] 128%

COc1ccc(-c2nc(Nc3ccc(-c4nc5ccccc5[nH]4)cc3)nc(N3CCOCC3)n2)cc1
inactive: [1] 11.3% | [2] 17.1% | [3] 27% | [7] 11.9% | [8] 11.2%
active: [5] 0.132% | [6] -6.57% | [9] -60% | [10] -43.7%

C=C(C)[C@@H]1CC[C@]2(C(=O)NNC(=O)c3cccnc3)CC[C@]3(C)[C@H](CC[C@@H]4[C@@]5(C)CCCNC(C)(C)[C@@H]5CC[C@]43C)[C@@H]12
inactive: [1] 84.4% | [2] 83.2% | [3] 101% | [5] 95.9% | [6] 50.5% | [7] 99.4% | [8] 71.6% | [9] 94.8% | [10] 20.6%

Cn1c(/C(C#N)=C/c2ccc3ccccc3c2)cc2ccccc21
active: [5] 6.27% | [10] 2.87%
inactive: [1] 19.4% | [2] 40.5% | [3] 48.9% | [6] 64.8% | [7] 27.1% | [8] 29.8% | [9] 34.1%

c1ccc2[nH]c(-c3cc(-c4ccc5c(c4)OCO5)n[nH]3)nc2c1
inactive: [1] 68.8% | [2] 70.7% | [3] 67.1% | [5] 46.4% | [6] 119% | [7] 32.9% | [8] 58.8% | [9] 55.7% | [10] 70.3%

O=C(c1ccccc1)C(CN1CCOCC1)c1ccccc1 (centres undefined)
active: [7] -51.3%
inactive: [1] 65.3% | [2] 40.1% | [3] 84.7% | [5] 79.4% | [6] 40.5% | [8] 95.3% | [9] 31% | [10] 25.5%

COc1ccc(-n2c(/C=C/c3ccc(O)c(OC)c3)cc(/C=C/c3ccc(O)c(OC)c3)nc2=O)cc1
inactive: [1] 42.5% | [2] 70.7% | [3] 83.6% | [5] 78% | [6] 79.8% | [7] 29.3% | [8] 79.1% | [9] 82.8% | [10] 56.8%

Cc1ccc(C)c2c1CCC2C(C)C (centres undefined)
inactive: [1] 91.9% | [2] 98.6% | [3] 97.9% | [5] 105% | [6] 93.6% | [7] 94.8% | [8] 87.2% | [9] 98.7% | [10] 104%

Cc1cc(C=O)c(C)c2c1[nH]c1ccccc12
active: [2] -21.9%
inactive: [1] 98.5% | [3] 97.7% | [5] 76.1% | [6] 88.7% | [7] 88.5% | [8] 99.2% | [9] 100% | [10] 110%

COc1ccc(OCC(CO)N2CCN(c3ccccc3)CC2)cc1 (centres undefined)
inactive: [1] 103% | [2] 106% | [3] 115% | [5] 116% | [6] 81.2% | [7] 99.4% | [8] 100% | [9] 101%

Brc1ccc2[nH]cc(-c3nc(-c4c[nH]c5ncccc45)cs3)c2c1
inactive: [1] 47% | [2] 62.4% | [3] 42% | [5] 15.7% | [6] 47.9% | [7] 25% | [8] 22.9% | [9] 10.4% | [10] 18.5%

Clc1ccccc1-c1nc(Nc2nc3ccccc3s2)nc(C(Cl)(Cl)Cl)n1
inactive: [1] 76.4% | [2] 95% | [3] 24.6% | [6] 55.6% | [7] 88.4% | [8] 18% | [9] 75.8% | [10] 10.9%
active: [5] 1.36%

CC(=O)OC[C@]12CC[C@@H](/C(C)=N/O)[C@@H]1[C@H]1CC[C@@H]3[C@@]4(C)CCCNC(C)(C)[C@@H]4CC[C@@]3(C)[C@]1(C)CC2
inactive: [1] 86.2% | [2] 88.5% | [3] 90.7% | [5] 84.5% | [6] 66.9% | [7] 83.8% | [8] 64.6% | [9] 73.5% | [10] 75.8%

COc1ccc2c(c1)c(-c1nc(-c3cn(C)c4ncccc34)cs1)cn2CCN
inactive: [1] 81.2% | [2] 84.2% | [3] 77.2% | [5] 31.7% | [6] 57.8% | [7] 93% | [8] 45.7% | [9] 94.4% | [10] 77%

COc1ccc(C2NC(=O)Nc3ccccc32)c(OC)c1 (centres undefined)
inactive: [1] 102% | [2] 89.7% | [3] 96.6% | [5] 101% | [6] 86.7% | [7] 91.6% | [8] 98.4% | [9] 103% | [10] 112%

COc1cc2[nH]c(C(=O)c3cc(OC)c(OC)c(OC)c3)c(N)c2cc1C#CCO
inactive: [1] 35.7% | [2] 27.9% | [3] 43.6% | [6] 21.6% | [8] 33% | [9] 40.8%
active: [5] 7.9% | [7] -6.03%

Cn1cc(-c2csc(-c3cn(C(=O)OC(C)(C)C)c4ccccc34)n2)c2cccnc21
active: [7] -8.18%
inactive: [1] 70.4% | [2] 91.4% | [3] 103% | [5] 60.7% | [6] 57.1% | [8] 52.9% | [9] 76.6% | [10] 64.8%

COc1ccc2[nH]cc(-c3nc(-c4c[nH]c5ncccc45)cs3)c2c1
inactive: [2] 53.2% | [3] 44.5% | [4] 53.5% | [5] 21.8% | [6] 25.9% | [7] 31.3% | [8] 22.4% | [9] 16.2%
